Source: PubChem (National Center for Advancing Translational Sciences (NCATS))
Compounds with a hit are over-represented: about 9% of the library has one in this group of screens.
HTT cytoprotect: protects HTT-Q103 PC12 cells, measured by ATP. PC12 HTT-Q103 induced, cytoprotection, ATP luminescence, 40 h. Potency, µM (top dose mostly 56.4 µM), for the others: cytoprotection (ATP increase), most hits filed as activators. actives 0.14% (n = 230,000). AID 1471; also: % of control where 0% means no effect; nearly all actives have a fitted effect of over 45% in size
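Stable PC12 Q103-GFP cells in serum-supplemented, phenol red-free DMEM; induction by tebufenozide at 100 nM final; compound dose series; cell viability quantified luminescently from ATP.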
HttQ103 aggreg: reduces HttQ103-GFP aggregates in PC12 cells | Potency, µM (highest dose often 46.1 µM), without a hit: top-dose activity change, negative = inhibition, most hits filed as inhibitors | actives 1.1% (n = 220,000) | PC12 HttQ103-GFP aggregates, Acumen cytometry, 40 h; also: % is scaled to controls: 0 for no effect and ±100 for the full control effect; nearly all actives have a fitted effect of over 60% in size
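PC12 cells stably carrying ecdysone-inducible HTT exon 1 Q103–GFP were induced with tebufenozide (100 nM final) and treated with library compounds in titration. GFP aggregates in lysates were counted by laser scanning cytometry.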
Luc counter: Kinase-Glo luciferase inhibition (counter-screen). Q27757. actives 0.28% (n = 200,000). Kinase-Glo luciferase, ATP luminescence, 8 min. Potency, µM (series often up to 38.3 µM), for the others: top-dose activity change, negative = inhibition, actives largely listed as inhibitors. AID 1379; also: % is scaled to controls: 0 for no effect and ±100 for the full control effect; nearly all actives have a fitted effect of over 60% in size
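Substrate mix (final 50 mM imidazole pH 7.2, 50 mM KCl, 7 mM MgCl2, 10 uM ATP, 0.01% Tween 20, 0.05% BSA) plus pin-tool compound, then Kinase-Glo detection mix; 8 min ambient, luminescence read.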
LMNA splice mod: changes lamin A minigene splicing in HeLa cells. HeLa LMNA splicing GFP/RFP minigene ratio, 48 h. Potency, µM (doses to about 46.1 µM), inactives show at the top dose ratio change, negative = inhibition, hits mostly inhibitors. actives 0.01% (n = 200,000). AID 1487; active = well fitted inhibition curve with a large enough effect in the signal ratio, with a control signal flat, not every such curve was filed as active; inconclusive = small, poorly fitted or top-dose-only effect, or effect the other way, or a change in a side signal; the % refers to the signal ratio; also: % is scaled to controls: 0 for no effect and ±100 for the full control effect
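Read-out is the ratio of GFP to DsRed2 object intensity, acquired by 488 nm laser-scanning cytometry on HeLa lamin A-EGFP minigene reporter cells. Compound incubation 48 hrs at 37 °C in Opti-MEM with 2% FBS; DMSO 0.5% final.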
HPGD inh: HPGD (human) dehydrogenase inhibition; actives 4.3% (n = 150,000); Potency, µM, inactives show at the highest dose activity change, negative = inhibition, most hits filed as inhibitors; P15428; AID 894; purified HPGD, NADH fluorescence kinetic, PGE2 substrate; active = well fitted inhibition curve with a large enough effect, not every such curve was filed as active; inconclusive = small, poorly fitted or top-dose-only effect, or another doubt; inactive = no such curve, though single readings can be large or run the other way; also: % is scaled to controls: 0 for no effect and ±100 for the full control effect
Target sequence (P15428 whole entry, looked up): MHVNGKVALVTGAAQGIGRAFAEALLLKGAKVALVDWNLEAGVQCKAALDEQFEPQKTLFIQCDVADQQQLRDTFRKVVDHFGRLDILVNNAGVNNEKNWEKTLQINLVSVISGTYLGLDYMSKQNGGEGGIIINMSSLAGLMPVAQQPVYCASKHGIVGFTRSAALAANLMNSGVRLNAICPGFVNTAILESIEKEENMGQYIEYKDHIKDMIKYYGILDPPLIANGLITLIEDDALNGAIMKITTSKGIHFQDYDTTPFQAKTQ
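20 nM HPGD preincubated 15 min at room temperature with compound in 50 mM Tris-HCl pH 8, 0.01% Tween 20. Started with 1 mM NAD+ and 30 uM prostaglandin E2; NADH fluorescence (360/450 nm) read 5 times over 30-s intervals, last minus first.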
ALDH1A1 block: ALDH1A1 (human) enzyme inhibition. Purified ALDH1A1, NADH fluorescence, propionaldehyde substrate. AID 1030. actives 7.3% (n = 220,000). Potency, µM (series often up to 75.3 µM), for the others: at the top dose activity, negative = inhibition, actives largely listed as inhibitors. P00352; active = well fitted inhibition curve with a large enough effect, not every such curve was filed as active; inconclusive = small, poorly fitted or top-dose-only effect, or another doubt; inactive = no such curve, though single readings can be large or run the other way;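 also: plate controls were no enzyme wells and a reference inhibitor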
Target sequence (P00352 whole entry, looked up): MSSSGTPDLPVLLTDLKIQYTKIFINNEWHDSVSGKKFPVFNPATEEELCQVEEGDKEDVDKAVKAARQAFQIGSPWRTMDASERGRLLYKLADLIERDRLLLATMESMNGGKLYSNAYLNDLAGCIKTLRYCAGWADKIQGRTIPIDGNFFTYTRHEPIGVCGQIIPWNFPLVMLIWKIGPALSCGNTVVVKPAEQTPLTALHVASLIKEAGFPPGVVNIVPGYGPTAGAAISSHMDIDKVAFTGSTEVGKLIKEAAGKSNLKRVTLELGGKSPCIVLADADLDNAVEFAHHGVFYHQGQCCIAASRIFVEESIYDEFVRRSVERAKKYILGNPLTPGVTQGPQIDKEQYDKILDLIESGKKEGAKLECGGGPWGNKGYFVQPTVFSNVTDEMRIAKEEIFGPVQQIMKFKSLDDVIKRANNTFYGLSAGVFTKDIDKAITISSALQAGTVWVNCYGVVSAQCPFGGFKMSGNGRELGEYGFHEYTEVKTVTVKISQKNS
Numbers without * were called inactive; ? = inconclusive; / = not tested or not shown; [ ] = dose if it differs, or a comment. Unless noted, calls follow the shape of the dose curve; as a rule, active = well fitted curve in the direction sought with a large enough effect; inconclusive = small, poorly fitted or top-dose-only effect, or another doubt; inactive = no such curve, though single readings can be large; an effect the other way counts as inactive or inconclusive. Potency is read from the fitted curve at half-maximal effect.

SMILES	HTT cytoprotect	HttQ103 aggreg	Luc counter	LMNA splice mod	HPGD inh	ALDH1A1 block
CC(C)Cn1c(N)c(C(=O)COC(=O)c2cccc(Cl)c2)c(=O)n(C)c1=O	-2%[10 µM]	-4%	5%	2%[46 µM]	/	-5%
COc1ccc(C(CC(=O)N2CCOCC2)C(C)C)cc1 (centres undefined)	-7%	-21%	-8%	-2%	-29%	-3%
COc1ccc(S(=O)(=O)NCc2ccc(C(=O)N3CCc4ccccc4C3)cc2)cc1	0%[10 µM]	-27%	0%	?	2.8µM*	3%
CCOc1cc(C(=O)N2CCN(C/C=C/c3ccccc3)CC2)cc(OCC)c1OCC	-24%	-7%	1%	-1%	-3%	1%
COCCNC(=O)Cn1c(=O)n(Cc2ccco2)c(=O)c2ccccc21	-46%	-6%	-1%	-5%	-19%	?
CCOC(=O)C1C(=O)NC(SCC(=O)Nc2nccs2)=C(C#N)C1c1ccccc1OCC (centres undefined)	-9%[10 µM]	-15%	3%	-4%	13µM*	6.3µM*
O=C(CCNS(=O)(=O)c1cccc2nonc12)N1CCN(c2cccc(Cl)c2)CC1	24%	-3%[9.22 µM]	6%	-7%	-10%	2µM*
CCOc1cc2c3c(c1)C(C)CC(C)(C)N3C(=O)C2=O (centres undefined)	-24%	4%	-4%	-2%	-10%	0.4µM*
COc1ccccc1C(=O)NCC(=O)Nc1ccccc1	-16%	0.35µM*	1%	-3%	-3%	0%
O=C(CSc1nnc(SCC(=O)NCc2ccc3c(c2)OCO3)s1)NCc1ccc2c(c1)OCO2	5%	11%	-2%	-4%	-4%	13%
Cc1ccccc1-c1nnc(SCc2ccccc2)o1	3%	5%	2%	9%	22µM*	5%
Cc1ccc(N(CC(=O)N/N=C/c2ccc(OC3CSC3)cc2)S(=O)(=O)c2ccccc2)cc1	4%[10 µM]	-6%	7%	10%	-15%	11%
Cc1ccc(NNC(=O)c2c(C)noc2C)cc1Cl	-6%[10 µM]	6%[9.22 µM]	/	?	/	28µM*
COc1ccc2c(C)cc(SCC(=O)Nc3nsc(-c4ccc(C)cc4)n3)nc2c1	/	-31%	1%	3%	-20%	-12%
O=C(NCCC1=CCCCC1)C1CCC(CNS(=O)(=O)c2ccccc2)CC1 (centres undefined)	/	10%	-1%	9%	-13%	0.56µM*
CCCCNC(=O)c1cc2c(-c3ccc(Cl)cc3)nn(C)c2s1	-17%	-11%	-2%	0%	?	?
N#C/C(=C\c1ccc(-c2cccc(C(F)(F)F)c2)o1)C(=O)Nn1cnnc1	-2%[10 µM]	32%	-1%	-10%	1.4µM*	3%
O=C(O)CC/C(=C\c1ccc(Cl)c([N+](=O)[O-])c1)c1nc2ccccc2s1	14%[10 µM]	-11%	-4%	6%	-23%	?
CC(C)(CO)N=C1NS(=O)(=O)c2cc([N+](=O)[O-])ccc21	/	10µM*	-2%	2%	-2%	4%
CNc1nnc(-c2cccc(N(C)C)c2)s1	5%[1.9 µM]	-4%	-5%	1%	-23%	?
CCCC(OC(=O)CC1Sc2ccccc2NC1=O)C(=O)NCc1ccco1 (centres undefined)	-12%[10 µM]	-4%	0%	-10%	-19%	?
O=S(=O)(c1cc(Cl)ccc1Br)N1CCOCC1	15%	-11%	2%	10%	3%	0%
CC1=NN(c2ccc([N+](=O)[O-])cc2)C(=O)/C1=C\N(C)C	-3%[10 µM]	-16%	13µM*	-12%	-9%	?
COc1ccc(-c2nnn(CC(=O)Nc3sc4c(c3C#N)CCCC4)n2)cc1	-11%	12%	-6%	8%	-18%	10µM*
Cc1ccc(-c2cc(-c3ccc4c(c3)OCO4)c(C#N)c(N)n2)o1	-21%	10%	1%	?	?	?
SMILES	HTT cytoprotect	HttQ103 aggreg	Luc counter	LMNA splice mod	HPGD inh	ALDH1A1 block
O=C(COc1ccc([N+](=O)[O-])cc1)Nc1ccc(C(=O)NCc2cccnc2)cc1	-152%	3.5µM*	-4%	-7%	-3%	-2%
Cc1cc(C)c2cc(CN(CC3CCCO3)C(=S)NCc3ccco3)c(=O)[nH]c2c1 (centres undefined)	-2%[10 µM]	-6%[9.22 µM]	-5%	?	/	16µM*
CCc1ccc(NC2CC(=O)N(CCc3ccc(OC)c(OC)c3)C2=O)cc1 (centres undefined)	/	-14%	-1%	?	/	3.2µM*
CN(C)c1ccc(C(=S)N2CCCCCC2)cc1	-5%	-26%	-3%	10%	28µM*	?
O=C(CSc1ccc(Cl)cc1)N1CCN(c2ccc(Cl)cc2[N+](=O)[O-])CC1	-46%	11µM*	-4%	9%	-11%	16%
CCCCc1ccc(C2C(C#N)=C(N)SC(N)=C2C#N)s1	21%	?	5%	22%	14µM*	?
CC(=O)c1cccc(NC(=O)NCc2cccnc2)c1	-12%	4%	1%	-7%	-13%	-2%
O=C(Nc1ncccn1)c1ccc(C(F)(F)F)cc1	/	23%	-14%	4%	-13%	-1%
COc1cc(OC)c(C2C3=C(CCCC3=O)Nc3nc4ccccc4n32)cc1OC (centres undefined)	-9%	-15%	9%	0%	?	?
O=C(CSc1nnc(-c2ccc(O)cc2)n1Cc1ccco1)c1cccs1	-12%	0%	-3%	-8%	?	14µM*
COCCCNC(=O)CC(NS(=O)(=O)c1ccc(C)cc1)c1ccco1 (centres undefined)	1%	8%	2%	2%	-12%	0%
CCCCC/C=C\C=C\C(O)CCCCCCCC(=O)O (centres undefined)	-25%	/	-1%	/	-2%	-7%
O=C1Cc2ccccc2N1c1c(Cl)cccc1Cl	-3%[1.9 µM]	-3%	1%	2%	3%	-16%
O=[N+]([O-])c1cc(Br)cc(/C=N/n2cnnc2)c1O	-16%[10 µM]	?	-5%	/	/	?
Cc1cc(NC(=O)COC(=O)CCNS(=O)(=O)c2cccc(C(F)(F)F)c2)no1	2%	21%[9.22 µM]	3%	-8%[46 µM]	/	0%
O=C1OC(c2ccccc2)/C(=C(/O)c2ccc(Cl)cc2)C1=O (centres undefined)	-88%[10 µM]	?	-2%	2%	35µM*	38µM*
COc1ccc(N(CC(=O)NCCSCc2ccco2)S(=O)(=O)c2ccccc2)cc1	12%[10 µM]	11%[9.22 µM]	-1%	/	/	?
COc1cccc(NC(=O)C2CCC(CNS(=O)(=O)c3cccs3)CC2)c1 (centres undefined)	-6%	-1%	1%	?	/	13µM*
COc1ccccc1/C=C/C(=O)NCC(=O)N/N=C(\CCC(=O)O)c1ccccc1	/	3%	4%	/	/	?
O=C(CNC(=O)C(c1ccccc1)c1ccccc1)N/N=C/c1ccc(O)cc1O	-20%[10 µM]	-27%[9.22 µM]	/	/	/	/
Fc1cccc(/C=C2\CCCC3=C2NC(=S)NC3c2cccc(F)c2)c1 (centres undefined)	15%[10 µM]	8%[9.22 µM]	/	/	/	0.79µM*
